Reference: the supplement of paper PMC6555819

Columns and labels:
Assay in all cases: PBM binding z-score (relative to random genomic background probes); higher = stronger binding; sequences stand for … in GC…GCGATTGACAGCGTAGAATGAAGG
[1] = system: FXR:RXRa (NR concentration 270 nM, RXRa partner concentration 90 nM)
Procedure, shortened: (§1)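 Scanned fluorescence from custom Agilent 4×180K protein-binding microarrays was regression-normalized. Binding z-scores use random background probes as reference. Ligand-free nuclear receptor dimers were incubated on the arrays for 1 h and detected with antibodies against each partner (one per run).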

[2] = system: LXRa:RXRa (NR concentration 270 nM, RXRa partner concentration 90 nM)
Procedure, shortened: as §1

[3] = system: LXRa homodimer (NR concentration 270 nM)
Procedure, shortened: as §1

[4] = system: LXRb:RXRa (NR concentration 270 nM, RXRa partner concentration 90 nM)
Procedure, shortened: as §1

[5] = system: LXRb homodimer (NR concentration 270 nM)
Procedure, shortened: as §1

[6] = system: PPARa:RXRa (NR concentration 270 nM, RXRa partner concentration 90 nM)
Procedure, shortened: as §1

[7] = system: PPARg:RXRa (NR concentration 180 nM, RXRa partner concentration 90 nM)
Procedure, shortened: as §1

[8] = system: PPARg:RXRa 270nM:90nM, anti-RXR (NR concentration 270 nM, RXRa partner concentration 90 nM)
Procedure, shortened: as §1

[9] = system: PPARg:RXRa 30nM:10nM, anti-RXR (NR concentration 30 nM, RXRa partner concentration 10 nM)
Procedure, shortened: as §1

[10] = system: PPARg:RXRa 90nM:30nM, anti-RXR (NR concentration 90 nM, RXRa partner concentration 30 nM)
Procedure, shortened: as §1

Row | Sequence | PBM binding z-score [1] | PBM binding z-score [2] | PBM binding z-score [3] | PBM binding z-score [4] | PBM binding z-score [5] | PBM binding z-score [6] | PBM binding z-score [7] | PBM binding z-score [8] | PBM binding z-score [9] | PBM binding z-score [10]
1 | AATACAGGGTCATCGTAGGCCAGAGAACGCACAG | 7.44 | 6.64 | 2.11 | 4.8 | 1.09 | 6.16 | 7.11 | 6.17 | 2.74 | 5.08
2 | GCGACTGGGGCATCAGCCGGTTACCATAACTTAA | -0.764 | -0.553 | -0.599 | -0.35 | -1.65 | 0.18 | 0.552 | 0.636 | -0.73 | -0.0776
3 | CGTCCAAGGTCAATGGTAGGTCAGTGAAAGCATT | 6.69 | 5.38 | 2.66 | 4.27 | 0.432 | 5.14 | 3.76 | 4.73 | 1.28 | 3.54
4 | AGAATGAGGTTATTAAGATCAGTGAATTGCGGTC | 1.66 | 1.74 | 0.236 | 1.27 | 0.0793 | 2.7 | 1.43 | 1.81 | 0.385 | 0.958
5 | TAGCCTAGGTCAGATCGGGCCAGTATCCGCTATA | 2 | 1.05 | -0.375 | 0.765 | -0.472 | 1.69 | 0.405 | 0.707 | -0.351 | -0.0749
6 | TCTTGTAGATCAAGCAGGTTAAGAAGGCCTGAGT | 0.0541 | 0.0936 | -0.218 | 0.226 | -0.745 | 0.84 | -0.304 | 1.15 | 2.45 | 1.9
7 | ATTTCTAGGTAAAAGTTCAGTGAATCCCGAGGAT | 1.14 | 1.71 | 1.53 | 1.49 | 1.12 | 5.27 | 9.08 | 8.85 | 8.73 | 10.6
8 | CATACAGGGTCAGCTAGGCCAGACTAGGGACGGC | 4.02 | 2.77 | -0.135 | 1.97 | 0.282 | 4.06 | 3.31 | 2.8 | 0.502 | 1.8
9 | TCATATAGGTAAATGCTAGGTGACAGTCCGATCT | 0.752 | 0.626 | -0.0198 | 0.519 | -0.279 | 1.12 | 0.994 | 2.02 | 3.61 | 2.54
10 | CAGCCTAGGTCAGGGCCAGTAAAGGAGGAACGTT | 1.69 | 0.93 | -0.563 | 0.471 | -1.1 | 2.26 | 0.751 | 0.991 | -0.53 | 0.142
11 | CGAACTAGGTCGTTGACAGGACAGTGAATAGTAA | 0.598 | 0.178 | -0.251 | 0.171 | -0.626 | 1.98 | 2.2 | 2.02 | 0.441 | 1.44
12 | TCGAGTAGGTTAGTCGGAGCATTCAGCCAACATA | -0.453 | -0.512 | -0.667 | -0.741 | -1.46 | 0.0631 | -0.127 | 0.379 | 0.624 | 0.538
